# Shiga toxin inh – A qHTS for Small Molecule Inhibitors of Shiga Toxin; Vero cells, Shiga toxin protein synthesis inhibition reporter; inhibition, % at 38.7 µM; hit rate 9.2% among 290,000; AID 2315, 2010; in the data active = inhibition mostly above about 28%, no sharp cut-off; inactive = mostly below about 43%; note: 0% is about no effect
# CHX counter – Cycloheximide Counterscreen for Small Molecule Inhibitors of Shiga Toxin. cell reporter, cycloheximide protein synthesis inhibition counterscreen. max response, %. hit rate 12% among 300,000. AID 2314, 2010; in the data active = max response mostly above about 13%, no sharp cut-off; inactive = mostly below about 14%; note: read at 38.3 µM for the half of the compounds with a filed dose; 0% is about no effect
# Pf growth 48h – Primary qHTS for delayed death inhibitors of the malarial parasite plastid, 48 hour incubation; P. falciparum luciferase growth in erythrocytes, 48 h; Potency, µM (series often up to 28.7 µM), for the others: top-dose activity change, negative = inhibition, usual class: inhibitors; hit rate 5.9% among 310,000; AID 504832, 2011; note: potency is the fitted concentration of half-maximal effect; % is set by controls: 0 for no effect and ±100 for the full control effect
#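 Here the parasites carry a stable luciferase gene and grow inside erythrocytes in Albumax-based RPMI medium with compound for one erythrocytic cycle. Activity is scored as loss of luminescent signal.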
# Pf growth 96h – Primary qHTS for delayed death inhibitors of the malarial parasite plastid, 96 hour incubation | P. falciparum luciferase reporter growth, 96 h | Potency, µM (doses to about 28.7 µM), for inactives: at the highest dose activity change, negative = inhibition, most hits filed as inhibitors | hit rate 6.9% among 320,000 | AID 504834, 2011; note: potency is the fitted concentration of half-maximal effect; % is set by controls: 0 for no effect and ±100 for the full control effect
#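 Two-generation exposure (96 h) targets delayed-death phenotype. Reporter parasites carrying integrated firefly luciferase, in red cells at 2% hematocrit and 0.05% parasitemia final, kept at 37 C, 5% CO2; luminescence loss indicates inhibition.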
# * marks the source's active call; other numbers are inactive results; u = inconclusive; x = no result given. Shown are actives, neighbours in structure and some others; about 21% of the full set was active somewhere. Unless noted, calls come from the whole dose curve; as a rule, active = well fitted inhibition curve with a large enough effect; inconclusive = small, poorly fitted or top-dose-only effect, or another doubt; inactive = no such curve, though single readings can be large or run the other way.
SMILES,Shiga toxin inh,CHX counter,Pf growth 48h,Pf growth 96h
C/C(=N\NC(=O)c1ccccc1O)c1ccc(Br)s1,53.7*,64.3*,13.1µM*,37.9%
CC(=O)NS(=O)(=O)c1ccc(NC(=O)c2ccc3c(c2)OCO3)cc1,-6.8,-2.3,32.3%,u
CCOC(=O)Cn1nnnc1CN(Cc1ccc(OC)cc1)Cc1cc2cc(C)ccc2[nH]c1=O,-3.6,-1.1,u,-17.6%
O=C(NCc1ccco1)C(=O)c1c[nH]c2ccccc12,54.0*,31.0*,19.0%,25.4%
COc1ccc(C2=CC(=O)C[C@H](c3ccc(Cl)cc3)C2)cn1,x,x,25.8%,u
COc1ccc(S(=O)(=O)N2CCCC(C(=O)NC3CC3)C2)cc1Cl (stereo not drawn),-6.0,-3.2,u,u
CC(=O)Oc1ccccc1-n1c(C)nc(=O)c(-c2ccccc2)c1C,-12.4,-2.1,8.2%,12.1%
O=C(NC1CC1)C1CC(=O)N(c2ccc(F)cc2)C1 (stereo not drawn),-5.2,-5.9,7.8%,33.4%
O=C(c1ccco1)N1CCN(c2ncnc3c2nnn3Cc2ccccc2Cl)CC1,-8.6,8.2,11.7µM*,-24.0%
COc1ccc(C(C)=O)cc1CSc1nnc(-c2ccncc2)o1,-7.0,-2.1,u,4.15µM*
O=C(Cc1n[nH]c(=O)c2ccccc12)NCc1ccccc1,-1.3,-2.1,-4.7%,-4.6%
CCN(CC)S(=O)(=O)c1ccc(N(C)C)c(NC(=O)CSCc2c(C)noc2C)c1,-12.9,-1.5,u,-27.2%
N#CC1=C(N)Oc2cc(O)ccc2C1c1ccccc1 (stereo not drawn),-9.3,1.0,0.7%,x
COc1cc(C2c3[nH]c4ccccc4c3C[C@H]3C(=O)N(CCO)CC(=O)N23)cc(OC)c1OC (stereo partly drawn),-6.6,-4.7,u,-9.3%
Cc1ccc(OCc2cc(C(=O)NCCc3cccnc3)no2)cc1C,50.6*,36.0*,4.0%,47.3%
COc1ccc(S(=O)(=O)N(C)C)cc1NCC(=O)Nc1cccc(C#N)c1,24.0,-3.5,u,11.7µM*
O=[N+]([O-])c1ccc(/C=C/c2ccc3cccc([N+](=O)[O-])c3n2)cc1,24.3,21.8*,0.7%,-3.6%
CCN(CC)C(=O)CSc1nc(-c2ccc(C)cc2)nc2c1COC(C)(C)C2,14.7,19.8*,x,u
O=C(NC(NC(=S)Nc1cccc(Cl)c1)C(Cl)(Cl)Cl)OCc1ccccc1 (stereo not drawn),-11.1,-2.4,u,u
Cc1cccc(NC(=O)COC(=O)CCc2c[nH]c3ccccc23)c1C,x,x,13.1µM*,u
O=C(OCC#CCSc1nnc(-c2ccc(Br)cc2)o1)c1cccs1,36.9,12.9,40.7%,6.7%
O=C1CCCC2=C1C(c1cccs1)Nc1ccccc1N2 (stereo not drawn),12.7,-2.9,10.9%,40.8%
Cc1[nH]c2ccccc2c1/C=N/NC(=O)c1cc(C(C)(C)C)[nH]n1,21.6,12.4*,u,0.0%
Cc1ccc(Nc2cc(C)nc(-c3ccccc3O)n2)cc1,94.6*,28.9*,x,113.7%
COCCn1nnnc1C(c1cc2cc(C)ccc2[nH]c1=O)N1CCCCCC1 (stereo not drawn),-3.3,-2.5,10.5%,-15.6%
SMILES,Shiga toxin inh,CHX counter,Pf growth 48h,Pf growth 96h
O=C(Cc1n[nH]c(=O)c2ccccc12)Nc1cccc(S(=O)(=O)N2CCCCCC2)c1,x,x,9.28µM*,u
NC(=O)c1ccc2c(=O)n3c(-c4cccs4)csc3nc2c1,32.0*,24.7*,49.2%,33.4%
Cc1ccc(-c2cc(C(=O)N/N=C\c3cnn(C)c3C)c3ccccc3n2)cc1C,48.7,9.3,x,u
O=[N+]([O-])c1ccc2nc(-[n+]3c(-c4ccccc4)cc(-c4ccccc4)cc3-c3ccccc3)[nH]c2c1,-4.3,-3.3,u,u
CN(C)c1cc2c(cc1NS(=O)(=O)c1ccccc1)n(C)c(=O)n2C,-9.5,-4.6,11.1%,16.0%
COc1ccccc1/C=C1\SC(=O)N(CCC(=O)N2CCCCC2CCO)C1=O (stereo not drawn),17.8,-6.6,u,9.28µM*
COCCCNC(=S)NNC(=O)c1ccc2c(c1)OCO2,-1.1,0.4,96.9%,u
Cc1ccc(NC(=O)CN(C)CC(=O)Nc2ccc(N3CCOCC3)cc2)cc1F,18.6,6.8,7.3%,-6.9%
Cc1c(OCC(=O)NC2CCN(Cc3ccccc3)CC2)ccc2c3c(c(=O)oc12)CCC3,-7.2,-10.1,u,u
CCN(CC)S(=O)(=O)c1cccc(C(=O)Nc2cccc(C)c2)c1,25.1,26.6*,x,105.9%
CSc1nc2ccc(NC(=O)c3cc4ccccc4o3)cc2s1,70.4*,30.0*,66.3%,-53.3%

# Assay outcomes deposited in PubChem by National Center for Advancing Translational Sciences (NCATS).
